Among the data in PubChem BioAssay (EPA / NIEHS) are AC50 and outcome values, retold here.

Calls of active or inactive are those of the source. How the source made its calls: active means hit-call score of the fitted dose curve at least 0.9, where 1 is the maximum; inactive means score below 0.9.

Read-out in test [1]: Monokine induced gamma interferon (MIG), CXCL9 (gene 4283)
Description: BSK_hDFCGF_MIG: BioMAP Diversity Plus: hDFCGF Assay for Monokine induced gamma interferon (MIG) Biomarker Activity (AID 2283063). Conditions: primary human foreskin fibroblasts; actives raise or lower the signal. The gist of the method:
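Human primary foreskin fibroblasts in the hDFCGF system, exposed to test chemical for 24 h; MIG measured by ELISA. Bidirectional curve fitting against DMSO negative control as activity baseline.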

Read-out in test [2]: Matrix Metallopeptidase 1 (MMP1), MMP1 (gene 4312)
Description: BSK_hDFCGF_MMP1: BioMAP Diversity Plus: hDFCGF Assay for Matrix Metallopeptidase 1 (MMP1) Biomarker Activity (AID 2283064). Conditions: primary human foreskin fibroblasts; actives raise or lower the signal. The gist of the method:
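ELISA read-out of MMP1 from human foreskin fibroblasts (primary skin cells), 24 h post-dose. Gain or loss of signal was fitted bidirectionally versus DMSO negative control; cytotoxicity was checked by SRB in parallel cultures.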

Read-out in test [3]: Vascular cell adhesion molecule 1 (VCAM1), VCAM1 (gene 7412)
Briefly: BSK_hDFCGF_VCAM1: BioMAP Diversity Plus: hDFCGF Assay for Vascular cell adhesion molecule 1 (VCAM1) Biomarker Activity (AID 2283065).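 On AC50: VCAM-1 protein level quantified by ELISA after 24 h chemical exposure.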 Conditions: primary human foreskin fibroblasts; actives raise or lower the signal. The gist of the method: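 ELISA readout of VCAM-1 on human dermal fibroblast primary cultures, 24 h after chemical exposure. Gain or loss of signal fitted in both directions against DMSO baseline.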

Read-out in test [4]: Plasminogen activator inhibitor-1 (PAI1), SERPINE1 (gene 5054)
Briefly: BSK_hDFCGF_PAI1: BioMAP Diversity Plus: hDFCGF Assay for Plasminogen activator inhibitor-1 (PAI1) Biomarker Activity (AID 2283066). Conditions: primary human foreskin fibroblasts; actives raise or lower the signal. The gist of the method:
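PAI-1 levels in human dermal foreskin fibroblasts were quantified by ELISA 24 h after dosing, with gain or loss analysed against DMSO. Overt cytotoxicity was checked by sulforhodamine B total-protein staining in parallel cultures.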

Read-out in test [5]: Intercellular Adhesion Molecule 1 (ICAM1), ICAM1 (gene 3383)
Description: BSK_KF3CT_ICAM1: BioMAP Diversity Plus: KF3CT Assay for Intercellular Adhesion Molecule 1 (ICAM1) Biomarker Activity (AID 2283067). To be noted: primary human keratinocytes with fibroblasts; actives raise or lower the signal. A digest of the protocol: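 Cell-surface ICAM-1 was measured by ELISA 24 h after dosing primary human skin keratinocytes co-cultured with fibroblasts. Parallel SRB staining tracked overt cytotoxicity. Gain or loss of signal was fitted relative to DMSO.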

Read-out in test [6]: Interferon-gamma inducible Protein 10 (IP10), CXCL10 (gene 3627)
Description: BSK_KF3CT_IP10: BioMAP Diversity Plus: KF3CT Assay for Interferon-gamma inducible Protein 10 (IP10) Biomarker Activity (AID 2283068). To be noted: primary human keratinocytes with fibroblasts; actives raise or lower the signal. The gist of the method: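 Signal is secreted/surface IP-10 by ELISA in a human primary skin co-culture of keratinocytes and foreskin fibroblasts, taken 24 h post-dosing; DMSO served as negative control.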

A short description of test [7]: BSK_KF3CT_SRB: Viability Assessment in the BioMAP Diversity Plus: KF3CT Assay (AID 2283069).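 Further: read 24 h after compound addition.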 To be noted: primary human keratinocytes with fibroblasts. A digest of the protocol:
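SRB read-out at 560 nm (0.1% stain, TCA-fixed cells) gauges overt cytotoxicity in a human skin keratinocyte–fibroblast co-culture 24 h post-dosing. Signal change was fitted bidirectionally relative to DMSO control.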

Read-out in test [8]: TIMP metallopeptidase inhibitor 2 (TIMP2), TIMP2 (gene 7077)
Description: BSK_KF3CT_TIMP2: BioMAP Diversity Plus: KF3CT Assay for TIMP metallopeptidase inhibitor 2 (TIMP2) Biomarker Activity (AID 2283071). Conditions: primary human keratinocytes with fibroblasts; actives raise or lower the signal. The gist of the method:
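TIMP-2 measured by ELISA at 24 h in human keratinocyte/fibroblast primary co-cultures exposed to chemicals. Both increases and decreases were fitted against DMSO. Parallel cultures were stained with SRB for total protein as an overt-cytotoxicity check.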

Read-out in test [9]: Transforming growth factor beta 1 (TGFb1), TGFB1 (gene 7040)
Description: BSK_KF3CT_TGFb1: BioMAP Diversity Plus: KF3CT Assay for Transforming growth factor beta 1 (TGFb1) Biomarker Activity (AID 2283072). Conditions: primary human keratinocytes with fibroblasts; actives raise or lower the signal. The gist of the method:
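ELISA quantifies TGF-b1 at 24 h post-dose in a primary human skin co-culture of keratinocytes and fibroblasts, with gain or loss judged against DMSO. Parallel SRB total-protein staining flags overt cytotoxicity.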

Read-out in test [10]: Interleukin-1 alpha (IL1a), IL1A (gene 3552)
Briefly: BSK_KF3CT_IL1a: BioMAP Diversity Plus: KF3CT Assay for Interleukin-1 alpha (IL1a) Biomarker Activity (AID 2283070). Conditions: primary human keratinocytes with fibroblasts; actives raise or lower the signal. A digest of the protocol: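 Primary skin co-culture (keratinocytes, foreskin fibroblasts), 24 h exposure; ELISA for IL-1a; bidirectional curve fit vs DMSO.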

Usually AC50 stands for the concentration giving half of the maximal activity seen. Turning to `CC(C)(c1cc(Br)c(O)c(Br)c1)c1cc(Br)c(O)c(Br)c1`, the AC50 is 7.65 µM (active) in test [1]; 6.31 µM (active) in test [2]; 5.94 µM (active) in [3]; 5.46 µM (active) in test [4]; 4.85 µM (active) in test [5]; 2.53 µM (active) in [6]. Further, the AC50 in test [7] was 5.11 µM (active); in test [8], 4.6 µM (active); in test [9] it was 1.69 µM (active).

In the case of `O=C(OCCCCCCOC(=O)c1ccccc1)c1ccccc1`, the result in test [1], in test [2], in test [3], in [4], in test [5] and in test [6] was inactive. For the same molecule, the result in test [7] and in test [8] was inactive.

For `CCN(Cc1cccc(S(=O)(=O)O)c1)c1ccc(C(=C2C=CC(=[N+](CC)Cc3cccc(S(=O)(=O)O)c3)C=C2)c2ccccc2S(=O)(=O)[O-])cc1`, the outcome in test [1], in test [2], in test [3], in [4], in test [5] and in [7] was inactive. In test [8], the result was inactive.

For `CCO[Si](CCCNC(N)=O)(OCC)OCC`, the outcome in test [1], in test [2], in test [3], in test [4], in test [5] and in [7] was inactive. In addition, the outcome in test [8] and in test [9] was inactive.

As to `Clc1ccccc1C(c1ccccc1)(c1ccccc1)n1ccnc1`, the AC50 in [1] is 8.88 µM (active); in test [2] it was 7.77 µM (active); in test [3], 8.14 µM (active); in test [4], 5.57 µM (active); in test [5] it was 11.5 µM (active); in [7] it was 5.3 µM (active). The results for the AC50 in test [10] and in [8] were 10.4 µM (active) and 10 µM (active), respectively.

Consider `O=C(O)Cn1c(=O)n(Cc2ccc(Br)cc2F)c(=O)c2ccc(Cl)cc21`, for which the outcome in [1], in [2], in test [3], in test [4], in [5] and in test [7] was inactive. Also, in test [8], the result was inactive.

Turning to `CC[C@H](NC(=O)c1cc(F)ccc1NS(=O)(=O)c1cccc2cccnc12)c1ccccc1`, the result in [1], in test [2], in test [3], in test [4], in test [5] and in test [7] was inactive. Also, the outcome in test [8] and in [9] was inactive.

Turning to `O=c1ccc2ccccc2o1`, the result in [1], in test [2], in test [3], in test [4], in [5] and in [7] was inactive. For the same molecule, the result in test [10], in test [8] and in test [9] was inactive.

As for `C[C@]12CC[C@@H]3c4ccc(O)cc4CC[C@H]3[C@@H]1CC[C@H]2O`, the outcome in [1], in test [2], in test [4], in test [5], in [7] and in [10] was inactive. Also, the outcome in test [8] was inactive. The AC50 in test [3] was 15.4 µM (active).

As to `CC1=CC(=O)/C(=C(/C)O)C(=O)O1`, the result in [1], in [2], in test [3], in [4], in test [5] and in test [7] was inactive. The result in test [10] and in test [8] was inactive.

As for `CCOC(=O)O[C@H](C)OC(=O)c1ccc2c(c1)cc(C(=O)NC1CCN(C(C)C)CC1)n2Cc1cc(-c2ccc(Cl)s2)on1`, the AC50 was 6.08 µM (active) in test [1]; 6.2 µM (active) in test [2]; 3.74 µM (active) in [3]; 3.81 µM (active) in test [4]; 9.05 µM (active) in test [5]; 6.24 µM (active) in test [7]. The AC50 in [10] is 6.3 µM (active); in test [8], 7.43 µM (active).

In the case of `NCc1cccc(C2CCN(C(=O)c3ccc(C#Cc4ccccc4F)o3)CC2)c1`, the AC50 in [1] was 11.7 µM (active); in test [2], 11 µM (active); in test [3], 7.78 µM (active); in [4] it was 7.77 µM (active); in test [5] it was 29.6 µM (active); in test [7], 5.34 µM (active). Also, the AC50 in [8] is 8.8 µM (active); in test [9], 10.4 µM (active).

As for `O=C(O)c1ccccc1-n1cc(C(=O)O)c(=O)c2cc(Nc3c(F)cc(F)cc3Cl)c(Cl)cc21`, the outcome in test [1], in [2], in test [3], in [4], in test [5] and in test [7] was inactive. For the same molecule, the outcome in test [10] and in [8] was inactive.

For `CN(C[C@@H](CC[N+]12CCC(C3CCCCC3)(CC1)CC2)c1ccc(Cl)c(Cl)c1)C(=O)c1cc(C(F)(F)F)cc(C(F)(F)F)c1`, the AC50 in test [1] was 10.3 µM (active); in test [2], 7.58 µM (active); in test [3], 7.41 µM (active); in [4] it was 5.56 µM (active); in test [5] it was 12.3 µM (active); in test [7], 6.58 µM (active). Also, the AC50 in test [8] was 7.76 µM (active); in test [9], 7.34 µM (active).

Regarding `Cc1oc2c(NC(=O)c3c(Cl)cccc3Cl)cccc2c1C(C)(C)O`, the result in [1], in test [3], in [5], in test [7] and in [9] was inactive. In addition, the AC50 in test [2] is 10.7 µM (active); in test [4] it was 14.2 µM (active); in test [8], 5.2 µM (active).

In the case of `CC(C)(C)c1csc(-c2cc3cc(OCc4ccccc4CC(=O)O)ccc3o2)n1`, the AC50 in test [1] is 15.2 µM (active); in [2] it was 14.5 µM (active); in test [3] it was 10.1 µM (active); in test [4], 11.3 µM (active); in test [5], 24.3 µM (active); in test [7] it was 12.6 µM (active). Moreover, the values for the AC50 in [10] and in test [8] were 33 µM (active) and 20.3 µM (active), respectively.

Turning to `CC(C)(C)c1cc(/C=C2\SC(N)=NC2=O)cc(C(C)(C)C)c1O`, the AC50 is 14.2 µM (active) in test [1]; 20 µM (active) in [2]; 15.6 µM (active) in test [3]; 20 µM (active) in [4]; 7.93 µM (active) in test [7]; 11.5 µM (active) in test [8]. Besides, the AC50 in test [9] was 12.8 µM (active). For the same molecule, the outcome in test [5] was inactive.

Turning to `Cc1occc1C(=O)Nc1ccc(C(=O)N2CCC(F)(F)/C(=C\C(=O)N3CCC(N4CCCCC4)CC3)c3ccccc32)cc1`, the outcome in test [1], in test [2], in test [3], in test [4], in test [5] and in test [7] was inactive. For the same molecule, the outcome in test [10], in test [8] and in test [9] was inactive.

As for `CO[C@H]1/C=C/O[C@@]2(C)Oc3c(C)c(O)c4c(O)c(c(/C=N/N5CCN(C)CC5)c(O)c4c3C2=O)NC(=O)/C(C)=C\C=C\[C@H](C)[C@H](O)[C@@H](C)[C@@H](O)[C@@H](C)[C@H](OC(C)=O)[C@@H]1C`, the outcome in [1], in test [3], in test [4], in test [5], in test [6] and in test [7] was inactive. Also, the result in test [8] was inactive.

For `Oc1ccc2ccccc2c1`, the result in [1], in test [2], in [3], in [4], in test [5] and in [7] was inactive. Besides, the outcome in test [8] and in test [9] was inactive.
